Laboratory results as given in PubChem BioAssay AID1566 (Sanford-Burnham Center for Chemical Genomics, 2009).
Hit rate of the full screen: of about 290,000 compounds, about 1,800 (0.62%) were called active. Cut-off read from the data, not from the text of the source: active = inhibition above about 50%; inactive = the rest. The entries come from a sample that favours actives as a whole.

Experiment: inhibition of NOD2-driven NF-kB reporter – cell-based, luminescence, uHTS, HEK293 (AID 1566)
Conditions: HEK293 NOD2/NF-kB luciferase reporter, at 4 µM, hits give high values
For `Cn1c(NC2CCCCC2)cc(=O)n(C)c1=O`, the inhibition was 15.2% (inactive).
In the case of `CCCc1cc(=O)oc2c3c(c(Cl)cc12)OCN(CCCO)C3`, the inhibition is reported as -64.8% (inactive).
In the case of `COC(=O)c1ccc2nc(NC(=O)CSCC(=O)OCC(=O)c3ccccc3)sc2c1`, the inhibition is reported as -10.5% (inactive).
In the case of `CC(C)(C#N)NC(=O)C(=O)c1c(-c2ccccc2)cc2ccccn12`, the inhibition is reported as 5% (inactive).
With `Cc1cc2oc3c(c(=O)c2cc1C)C(c1ccc(C(C)C)cc1)N(CCCN1CCOCC1)C3=O` (stereo not given) the inhibition was 0.6% (inactive).
With `COc1cc(C(=O)Nc2scc(-c3ccc(C)cc3)c2C(=O)O)cc(OC)c1OC` the inhibition was 42.9% (inactive).
For `CCCCC1=CC2=CC(=O)C(C)(OC(=O)CC)C(=O)C2=CN1C1CCCC1` (stereo not given), the inhibition was 33.3% (inactive).
With `Cc1ccc(-c2csc(N3CCN(CCCn4c(C(F)(F)F)nc5ccccc54)CC3)n2)cc1` the inhibition was 19.9% (inactive).
With `COC(=O)c1c(NC(=O)c2ccc(OC(C)C)cc2)sc2c1CC(C)(C)NC2(C)C` the inhibition was 7.3% (inactive).
In the case of `CCCn1ncc(CN2CCCC(C(=O)c3cccc(OC(C)C)c3)C2)c1C` (stereo not given), the inhibition is reported as -35.2% (inactive).
For `Cc1noc(C)c1CSCC(=O)OCC(=O)NC1CCCCC1`, the inhibition was 1.1% (inactive).
In the case of `CCCCOCC(O)CN1CCN(C(C)=O)CC1` (stereo not given), the inhibition is reported as 10.9% (inactive).
With `CC(=O)N1CCN(c2ccc(NC(=O)c3ccc(C(C)(C)C)cc3)cc2)CC1` the inhibition was 3.5% (inactive).
In the case of `CCc1nnc(NC(=O)CCC(=O)N2CCN(Cc3ccc(Cl)cc3)CC2)s1`, the inhibition is reported as 5.9% (inactive).
In the case of `COc1cc(CN2CCC(Cc3ccccc3)CC2)cc([N+](=O)[O-])c1O`, the inhibition is reported as -1.9% (inactive).
In the case of `CC(NS(=O)(=O)c1ccc(Cl)cc1)C(=O)N1CCOCC1` (stereo not given), the inhibition is reported as -4.3% (inactive).
For `COc1ccc(/C=C(\NC(=O)c2ccc(OC)cc2)C(=O)N2CCCCC2)cc1`, the inhibition was -9.7% (inactive).
With `N#CC12CCCCC1CC1CCCCC1(C#N)N2N` (stereo not given) the inhibition was 1.8% (inactive).
With `Cc1ccc(NC(=O)N2CCCC2C(=O)Nc2ccc3c(c2)OCCO3)cc1` (stereo not given) the inhibition was -15.1% (inactive).
For `Cc1cc(C(C)(C)C)cc(C)c1C[n+]1ccc2ccccc2c1`, the inhibition was 52.3% (active).
In the case of `Cc1ccc(C)c(N(C)C(=O)c2cc3c(=O)[nH]c4ccc(C)cc4c3s2)c1`, the inhibition is reported as -16% (inactive).
With `O=C(Nc1cccc2ccccc12)C1CCN(C(=O)NCc2ccccc2)CC1` the inhibition was -12.5% (inactive).
For `Cc1ccc(-n2c(C)nc3ncnc(-c4ccccc4)c32)cc1`, the inhibition was 17.9% (inactive).
In the case of `CCOCCCNC(=O)C(NC(=O)CNC(C)=O)c1ccc(C)cc1` (stereo not given), the inhibition is reported as 3.7% (inactive).
In the case of `COc1ccc(-c2coc3c(C)c4oc(=O)c(CCC(=O)O)c(C)c4cc23)cc1`, the inhibition is reported as 5.8% (inactive).
With `Cc1no[n+]([O-])c1COc1ccc(/C=N/n2nnnc2N)cc1` the inhibition was -31% (inactive).
In the case of `CCOC(=O)N1CCN(C(=O)c2ccccc2NC(=O)c2ccc(C(C)(C)C)cc2)CC1`, the inhibition is reported as 4.9% (inactive).
For `COC(=O)C1CCN(C(=O)Cc2ccc(Br)cc2)CC1`, the inhibition was -8.4% (inactive).
With `CN1C(=O)/C(=C/c2ccccc2F)Sc2ccc(C(=O)N3CCCC3)cc21` the inhibition was 37.3% (inactive).
With `COCCn1c(C)cc(C(=O)COC(=O)c2ccc[nH]c2=O)c1C` the inhibition was 29.6% (inactive).
In the case of `CCCC(=O)C1=C(O)C(C(=O)OC)C(C)(C)CC1=Nc1cccc2ccccc12` (stereo not given), the inhibition is reported as 13.4% (inactive).
For `Cc1c(/C(O)=C2/C(=O)C(=O)N(CCN3CCOCC3)C2c2cccnc2)cnn1-c1ccccc1` (stereo not given), the inhibition was 8.5% (inactive).
With `COc1ccccc1OCC(=O)NC1CCCCCC1` the inhibition was 10.3% (inactive).
With `S=C(NCc1ccncc1)Nc1ccccc1` the inhibition was 16.2% (inactive).
In the case of `Cc1ccc(OCC(=O)c2cc(C)n(C3CC3)c2C)c([N+](=O)[O-])n1`, the inhibition is reported as 11.3% (inactive).
In the case of `Cn1c(=O)oc2cc(S(=O)(=O)NCCC(=O)NC3CCCC3)ccc21`, the inhibition is reported as -0.1% (inactive).
For `Cc1cc(C2=NNC(=Nc3ccccc3)SC2)c(C)n1C`, the inhibition was -60.1% (inactive).
For `Cc1cc(OCC(=O)Nc2ccncc2)ccc1Br`, the inhibition was 38.2% (inactive).
In the case of `CCn1c(SCC(=O)Nc2nc(-c3ccccc3)cs2)nnc1-c1ccccc1O`, the inhibition is reported as 11.1% (inactive).
With `CCCc1cc(=O)n2nc(N3CCC(C(=O)N4CCN(c5cccc(OC)c5)CC4)CC3)sc2n1` the inhibition was 40.5% (inactive).
For `CC(=O)CCSc1ncnc2sc(-c3ccccc3)cc12`, the inhibition was -124% (inactive).
For `Cc1cccc(/C=N\NC(=O)c2ccccc2-n2cccc2)c1`, the inhibition was -1.5% (inactive).
With `Cc1cc(CN(C)C(=O)c2cc(COc3ccc4ncccc4c3)on2)on1` the inhibition was 28.5% (inactive).
For `O=c1[nH]c(C2CCN(S(=O)(=O)Cc3ccccc3)CC2)nc2c1nnn2Cc1ccccc1`, the inhibition was 5% (inactive).
In the case of `CCOC(=O)c1nc2sc3c(c2c(=O)[nH]1)CCC(C)C3` (stereo not given), the inhibition is reported as 45.5% (inactive).
In the case of `O=C(COc1ccc(S(=O)(=O)NCc2ccccc2)cc1)NCC1CCCO1` (stereo not given), the inhibition is reported as -3% (inactive).
With `O=C(Nc1ccc2cn[nH]c2c1)c1ccc(Cl)c(S(=O)(=O)N2CCOCC2)c1` the inhibition was -3.7% (inactive).
For `O=C1/C(=C\c2cccc(O)c2O)SC(=S)N1Cc1ccccc1`, the inhibition was 7.8% (inactive).
For `Cc1cccc(C(=O)c2cnc3ccccc3c2-c2ccccc2)c1`, the inhibition was 1.1% (inactive).
For `CCCSc1nnc(-c2c[nH]c3ccccc23)n1CC`, the inhibition was -33.8% (inactive).
In the case of `CCOC(=O)C(=CNc1ccc(C#N)cc1)C(=O)OCC`, the inhibition is reported as 8.2% (inactive).
In the case of `COc1ccc(S(=O)(=O)N(C)C(C)CCc2ccco2)cc1` (stereo not given), the inhibition is reported as -3.3% (inactive).
In the case of `Cc1ccc(S(=O)(=O)C(C#N)c2nc3ccccc3nc2N2CCCCC2)cc1` (stereo not given), the inhibition is reported as 7.4% (inactive).
In the case of `CCOC(=O)Cc1nnc2c(Nc3ccc(Cl)cc3)nc3nonc3n12`, the inhibition is reported as 14.5% (inactive).
In the case of `Cc1cc(C(=O)NNC(=S)NCC(C)C)no1`, the inhibition is reported as -0.2% (inactive).
With `CS(=O)(=O)Nc1ccccc1C(=O)NCCSCc1ccccc1` the inhibition was -4.8% (inactive).
With `COc1ccc(CC(=O)Nc2ccc3c(c2)CCC3)cc1OC` the inhibition was 53.3% (active).
In the case of `Cc1oc2c(c1C(=O)O)C(=O)c1ccccc1C2=O`, the inhibition is reported as 19% (inactive).
With `COc1ccc(-c2nn(-c3ccccc3)cc2/C=N/N2C(=O)CSC2=S)cc1` the inhibition was 51.5% (active).
For `CC(C)C(O)(c1ccccc1)C(CN1CCOCC1)c1ccccc1` (stereo not given), the inhibition was 56.7% (active).
With `O=C(Nc1nccs1)c1ccc(N2CCOCC2)c([N+](=O)[O-])c1` the inhibition was -39.7% (inactive).
With `O=C(Nc1ccc(N2CCCCC2)cc1)c1cccnc1Cl` the inhibition was -2.2% (inactive).
With `COCCn1c(C)cc(C2=NNC(=Nc3ccc(OC)cc3)SC2)c1C` the inhibition was -9.9% (inactive).
For `COc1ccc(S(=O)(=O)N2CCCCCC2)cc1C(=O)OCc1c(C)noc1C`, the inhibition was 0.3% (inactive).
For `Cc1ccc(OCC(=O)O/N=C(\N)c2ccncc2)cc1C`, the inhibition was -6.1% (inactive).
In the case of `COc1ccc(/C=C/C(=O)Oc2ccc(C)cc2)cc1`, the inhibition is reported as 7.2% (inactive).
In the case of `COc1ccccc1CNC(=O)CCc1nnc2ccc(NCCCN3CCCC3=O)nn12`, the inhibition is reported as 12.8% (inactive).
With `CC1(C)CC(=O)C=C(C(=O)N2CCCC(C(=O)c3cccc(C(F)(F)F)c3)C2)O1` (stereo not given) the inhibition was 15.7% (inactive).
For `O=[N+]([O-])c1ccc(-c2c(O)c3ccccc3c3nc4ccccc4nc23)cc1`, the inhibition was 58.6% (active).
In the case of `O=C(N/N=C/c1ccco1)c1ccc(NC(=O)c2ccccc2Cl)cc1`, the inhibition is reported as -2.4% (inactive).
For `Cc1c(NP(=O)(Oc2ccccc2F)Oc2ccccc2F)c(=O)n(-c2ccccc2)n1C`, the inhibition was 7.9% (inactive).
For `COc1ccccc1/C=C1\SC(=S)N(CCC(=O)N2CCCCC2CCO)C1=O` (stereo not given), the inhibition was 5.9% (inactive).
In the case of `O=C(COC(=O)c1ccccc1O)Nc1cccc(S(=O)(=O)NC2=NCCCCC2)c1`, the inhibition is reported as 14.9% (inactive).
For `COCc1cc(C)nc(SCC(=O)Nc2ccccc2N2CCOCC2)c1C#N`, the inhibition was 40% (inactive).
For `CCn1c(=O)cc(OCC(=O)N2CCc3ccccc32)c2ccccc21`, the inhibition was 17.9% (inactive).
For `Cc1cc(CNC(=O)c2cccc([N+](=O)[O-])c2C)c2ccccc2n1`, the inhibition was 31.5% (inactive).
With `COC(=O)c1sccc1NC(=O)CSc1ccccc1NS(=O)(=O)c1ccccc1Cl` the inhibition was 26% (inactive).
For `Cc1cc(N2CCN(c3nc(-c4ccccc4)cs3)CC2)c2ccccc2n1`, the inhibition was 26.2% (inactive).
In the case of `O=C(NCCNc1ccc(Cl)cc1[N+](=O)[O-])c1ccccc1F`, the inhibition is reported as -16.6% (inactive).
With `Clc1ccc(/C=C/c2nc(Cl)c(-c3ccc(Cl)cc3)c(Cl)n2)cc1` the inhibition was 15.1% (inactive).
With `COCC(C)n1c(C)cc(C(=O)COC(=O)CNC(=O)c2ccccc2)c1C` (stereo not given) the inhibition was 20.5% (inactive).
In the case of `C/C(Cn1nnc([N+](=O)[O-])n1)=N\NC(=O)c1cccc(Cl)c1`, the inhibition is reported as 48.8% (inactive).
In the case of `COc1cc(C(=O)OCC(C)=O)c([N+](=O)[O-])cc1OC`, the inhibition is reported as 0.4% (inactive).
With `COc1ccc(Oc2nc3c(c(=O)n(C)c(=O)n3C)n2C)cc1` the inhibition was 26.2% (inactive).
With `c1ccc(CNc2ncnc3ccccc23)cc1` the inhibition was 55.3% (active).
For `CCN(CC(=O)Nc1ccc(N2CCOCC2)cc1)C(=O)c1ccc(C#N)cc1`, the inhibition was 0.4% (inactive).
In the case of `CCc1c(C)sc(NC(=O)c2cc(-c3ccc(O)cc3)on2)c1C#N`, the inhibition is reported as 50.7% (active).
In the case of `COC(=O)C(Cc1ccc(O)cc1)NC(=O)C(C)NC(=O)c1ccc(C(C)(C)C)cc1` (stereo not given), the inhibition is reported as -9.1% (inactive).
In the case of `Cc1ccc(C(=O)OCC(=O)c2cc(C)n(CC3CCCO3)c2C)cc1` (stereo not given), the inhibition is reported as 18.2% (inactive).
In the case of `COc1cc(/C=C2/SC(=O)NC2=O)ccc1OCc1ccccc1`, the inhibition is reported as -9.8% (inactive).
For `COc1ccc(-c2csc(N3CCC(c4ccccc4)CC3)n2)cc1`, the inhibition was 13.7% (inactive).
With `CCOc1ccc(C(=O)CSCCC(=O)O)cc1` the inhibition was 53.4% (active).
In the case of `CCc1nnc(NC(=O)CSc2nc(C)cc(C)c2C#N)s1`, the inhibition is reported as -111% (inactive).
For `CCC(C)(C)C1CCC2(CC1)NC(=O)N(CC(=O)N(C)CC(=O)Nc1ccccc1C(F)(F)F)C2=O` (stereo not given), the inhibition was 52.8% (active).
For `COc1ccccc1NCC(=O)N/N=C/c1c(O)ccc2ccccc12`, the inhibition was 25% (inactive).
With `Cc1ccc(C(=O)Nc2nnc(S(=O)(=O)N3CCCCCC3)s2)cc1` the inhibition was 4.6% (inactive).
In the case of `CC(=O)c1ccc(O)c(CC=C(C)C)c1`, the inhibition is reported as 34.2% (inactive).
For `O=C(Nc1nc(-c2ccccc2)cs1)c1ccc(N2CCOCC2)c([N+](=O)[O-])c1`, the inhibition was 68.1% (active).
In the case of `c1ccc(CNc2ncnc3sccc23)cc1`, the inhibition is reported as 44.5% (inactive).
In the case of `Cc1ccc(S(=O)(=O)Nc2ccccc2-c2ccccc2)cc1`, the inhibition is reported as -12.5% (inactive).
